Screening results from PubChem.
Sampled rows, rich in hits. Any-hit rate of the full collection: about 0.9%.
PPARg SRC1 recr: agonists of human PPARgamma SRC-1 coactivator recruitment. activation, % at 8 µM. PPARgamma-SRC-1 coactivator recruitment biochemical assay. 0.41% of 200,000 active. AID 631; in the data active means activation above about 19%;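 further: 0% = DMSO and 100% = reference agonist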
Target sequence (P37231 whole entry, looked up): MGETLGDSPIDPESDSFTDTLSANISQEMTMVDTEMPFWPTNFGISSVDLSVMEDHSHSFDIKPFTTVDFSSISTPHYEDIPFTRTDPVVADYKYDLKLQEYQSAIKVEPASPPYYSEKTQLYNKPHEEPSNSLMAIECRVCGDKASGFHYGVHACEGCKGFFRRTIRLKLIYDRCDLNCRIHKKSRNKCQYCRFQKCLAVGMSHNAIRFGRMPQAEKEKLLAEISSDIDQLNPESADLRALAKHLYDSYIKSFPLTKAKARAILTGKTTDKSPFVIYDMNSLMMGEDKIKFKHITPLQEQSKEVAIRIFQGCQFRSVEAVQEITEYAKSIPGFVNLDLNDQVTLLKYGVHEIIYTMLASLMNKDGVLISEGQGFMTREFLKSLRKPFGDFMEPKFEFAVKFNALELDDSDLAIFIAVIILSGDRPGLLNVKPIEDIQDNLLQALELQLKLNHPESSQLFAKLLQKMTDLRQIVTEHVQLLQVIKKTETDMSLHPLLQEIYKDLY
PPARg SRC3 recr: agonists of human PPARgamma SRC-3 coactivator recruitment | biochemical PPARgamma/SRC-3 coactivator recruitment assay | activation, % at 8 µM | 0.26% of 200,000 active; in the data active means activation above about 23%;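 further: 0% = DMSO and 100% = reference agonist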
TR-FRET SRC-2 ct: counter-screen for PPARgamma SRC-2 recruitment agonists: TR-FRET artefact; active compounds read high; TR-FRET ratio at 8 µM; 0.4% of 200,000 active
SRC3 TRFRET art: counter-screen for PPARgamma SRC-3 recruitment agonists: TR-FRET artefact; PPARgamma/SRC-3 format; active compounds read high; TR-FRET ratio at 8 µM; 0.39% of 99,000 active
PPARg SRC2 recr: agonists of SRC-2 recruitment by human PPARgamma. P37231. PPARgamma LBD-SRC-2 recruitment, biochemical. activation, % at 8 µM. 0.34% of 200,000 active. AID 1032; in the data active means activation above about 22%;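 further: 0% = vehicle and 100% = reference agonist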
SRC1 TRFRET art: counter-screen for PPARgamma SRC-1 recruitment agonists: TR-FRET artefact; TR-FRET ratio at 8 µM; 0.34% of 99,000 active; AID 1051; TR-FRET detection artefact counter-screen, emission ratio; active compounds read high; in the data active means TR-FRET ratio above about 2300
Active calls of the source: *; . = no result given. Unless noted, no stated cut-off is given here; in the data, active means TR-FRET ratio above about 2000; inactive means the rest.

SMILES	PPARg SRC1 recr	PPARg SRC3 recr	TR-FRET SRC-2 ct	SRC3 TRFRET art	PPARg SRC2 recr	SRC1 TRFRET art
Cc1ccc(NC(=O)CSc2ncnc3ccccc23)cc1S(=O)(=O)N1CCCCC1	5	5	1451	2119*	1	1842
COc1ccc2c(-c3ccccc3)cc(SCC(=O)NC(N)=O)nc2c1	-4	33*	1589	4477*	9	1656
CCCCOC(=O)C(C)Nc1n[nH]c(=O)[nH]c1=O (stereo not drawn)	0	3	1335	.	3	.
COc1ccccc1NC(=O)C1=C(C)NC(SCC(=O)c2ccccc2)=C(C#N)C1c1ccco1 (stereo not drawn)	18	20	2496*	.	16	.
CC(C)CCNC(=O)CCCn1c(=O)[nH]c2ccc(Br)cc2c1=O	1	10	1635	.	8	.
Cc1ccc2sc3ccc(NC(=O)c4ccccc4Cl)cc3c(=O)c2c1	0	11	2846*	.	13	.
N#Cc1c(N)nc2c3c(sc(=N)c2c1N)NC(=O)CC3c1c(F)cccc1Cl (stereo not drawn)	-2	7	1427	.	0	.
CCCNC(=O)C(CC)NS(=O)(=O)c1ccc(OC)cc1 (stereo not drawn)	7	44*	1497	.	13	.
COc1cc([N+](=O)[O-])ccc1NC(=O)CCCOc1cc(C)ccc1C	11	-2	1601	1624	9	1815
CCOC(=O)c1c(C)[nH]c(C(=O)COC(=O)CNC(=O)C2CCCCC2)c1C	7	29*	1519	.	2	.
O=C(NNC(=O)C1CCCN(S(=O)(=O)c2cccc(F)c2)C1)C1CC1 (stereo not drawn)	2	3	1782	1518	-8	1792
Cc1ccc(C2C(C#N)=C(N)SC(N)=C2C#N)o1	19*	24	2112*	.	23*	.
CN(Cc1ccccc1)S(=O)(=O)c1ccc(Cl)nc1	6	12	1574	.	3	.
CSCCNC(C)=O	-1	2	2040*	.	24*	.
N#Cc1cc2c(nc1SCc1ccc(Cl)cc1)CCCC2	0	-10	1440	.	1	.
Cc1ccsc1/C=N/Nc1nc2ccccc2[nH]1	13	8	1670	1746	17	2515*
CCCSc1nc(C)nc2c1c(=O)n(C)c(=O)n2C	24*	-2	1545	.	0	.
CCOc1nc(-c2ccccc2)ccc1-c1noc(-c2ccncc2)n1	-4	2	1670	1406	0	1933
Cc1ccc(CSc2nc3c(cc2C#N)CCC3)cc1	30*	1	1460	.	-4	.
CCOC(=O)c1c(NC(=O)CSc2nnc(CNc3ccc(F)cc3)o2)sc(C(C)=O)c1C	10	34*	1619	.	13	.
O=C(c1cc(-c2cccs2)nc2ccccc12)N1CCN(c2ccccc2)CC1	5	2	1793	1579	6	2136
CC(=O)N1N=C(c2ccc(C)o2)CC1c1cccc(F)c1 (stereo not drawn)	-4	0	1430	1480	-6	1711
CCOC(=O)c1oc2ccc(S(=O)(=O)N3CCC(C)CC3)cc2c1C	46*	15	1625	.	-1	.
CN1/C(=C\C(=O)COc2ccc3c(c2)OCO3)C(C)(C)c2ccccc21	9	0	2258*	.	-4	.
COC(=O)c1c(NC(=S)Nc2ccc(C(=O)N3CCOCC3)cc2)sc2c1CCC2	18	9	1929	2231*	13	2132
SMILES	PPARg SRC1 recr	PPARg SRC3 recr	TR-FRET SRC-2 ct	SRC3 TRFRET art	PPARg SRC2 recr	SRC1 TRFRET art
COc1ccc(NC(=O)COC(=O)c2cccc(S(=O)(=O)N(C)C)c2)cc1	24*	2	1513	1754	-3	2141
C[C@@H](O)C1NC(=O)[C@H](CCCCN)NC(=O)c2cc([N+](=O)[O-])cc(I)c2NCCC[C@@H](C(N)=O)NC1=O (stereo partly drawn)	8	5	1633	1552	0	1811
N/C(=N\OC(=O)COc1ccc2ccccc2c1Br)c1ccccn1	8	11	1993*	2027	20	2360*
CCOc1ccc(C2C(C(=O)c3ccco3)=C(O)C(=O)N2CCCn2ccnc2)cc1 (stereo not drawn)	8	16	1743	.	19	.
CCCCc1c(C)nc2ccc(Br)cc2c1SCCC#N	7	13	2017*	2091*	14	2268
O=C(CSc1nc2[nH]ncc2c(=O)[nH]1)NCCc1ccccc1	-3	-2	1536	1556	-4	1497
COCCN(C(=O)CNC(=O)c1ccco1)C(C(=O)NC1CCCC1)c1cccs1 (stereo not drawn)	4	0	1552	.	13	.
O=C(Nc1ccc([N+](=O)[O-])cc1)/C(=C/c1cccc([N+](=O)[O-])c1)NC(=O)C1CCCCC1	-1	8	1705	.	24*	.
COc1ccc(N2C(=O)CC(Nc3ccc(C(=O)O)cc3)C2=O)cc1OC (stereo not drawn)	5	5	1699	1527	9	2011
Cc1cc(NC(=O)c2cc(-c3cccs3)nc3ccccc23)no1	5	8	1659	.	16	.
COc1ccccc1-c1cc(N)n[nH]1	7	9	1458	.	-8	.
CCOC(=O)c1c(NC(=O)CSc2nc(C)cc(C)c2C#N)sc(C(C)=O)c1C	6	11	3647*	.	62*	.
Cc1c(O)c(S(=O)c2ccccc2)c(=O)n(-c2ccccc2)c1-c1ccccc1 (stereo not drawn)	-2	6	1504	1410	7	1819
CCOc1cccc2cc(C(=O)Nc3cc(C)on3)c(=O)oc12	38*	3	1720	.	6	.
CN(C)c1ccc(N=C/C=C2\N(C)c3ccccc3C2(C)C)cc1	3	28*	1577	.	8	.
CN(C)CCN1C(=O)C(O)=C(C(=O)c2cc3ccccc3o2)C1c1ccccn1 (stereo not drawn)	5	15	1299	.	-6	.
COC(=O)c1cnn(-c2nc3c(C)cccc3s2)c1C	61*	-10	1578	.	-1	.
O=C(CSc1ncnc2c1oc1ccccc12)Nc1nccs1	0	3	1614	1569	14	1953
N#Cc1ccccc1NC(=O)c1ccccc1OCC(=O)Nc1ccc2c(c1)oc1ccccc12	3	5	2662*	.	13	.
Cc1ccc(C2=NN=C(NC(=O)C(F)(F)F)SC2)cc1	4	-2	1588	1473	2	1687
COc1ccc(-c2cc(=O)c3ccccc3s2)cc1	0	0	1505	.	-4	.
CCc1nc(SCc2ccc(F)cc2)[nH]c(=O)c1C#N	-2	0	2794*	.	57*	.
CC(C)C1CC(C(F)(F)F)n2nc(C(=O)O)cc2N1 (stereo not drawn)	5	2	2157*	1729	17	1719
C=CCC1Cc2c(Br)cccc2C(CC=C)N1 (stereo not drawn)	3	2	2035*	1570	5	2057
CC(=C/C(=O)O)/C(=C/c1ccccc1)C(=O)O	7	0	1570	1614	4	1695
